# Experimental data as given in PubChem BioAssay AID1220 (Sanford-Burnham Center for Chemical Genomics, 2008).
# Hit rate of the full screen: of about 190,000 compounds, about 1,300 (0.68%) were called active. This is one part of a sample in which actives are shown more often than they occur. Rule as the data show it: active = inhibition above about 50%; inactive = the rest.
# Molecular target: Mannose-6-phosphate isomerase (Homo sapiens) (UniProt P34949)
# Experiment: MPI inhibition at elevated mannose 6-phosphate – biochemical, fluorescence intensity, high mannose 6-phosphate, primary screen (AID 1220)
# Settings: recombinant PMI enzyme, coupled fluorescence intensity; at 20 µM; hits give high values
# Mannose-6-phosphate isomerase (Homo sapiens), sequence (P34949 whole entry, looked up): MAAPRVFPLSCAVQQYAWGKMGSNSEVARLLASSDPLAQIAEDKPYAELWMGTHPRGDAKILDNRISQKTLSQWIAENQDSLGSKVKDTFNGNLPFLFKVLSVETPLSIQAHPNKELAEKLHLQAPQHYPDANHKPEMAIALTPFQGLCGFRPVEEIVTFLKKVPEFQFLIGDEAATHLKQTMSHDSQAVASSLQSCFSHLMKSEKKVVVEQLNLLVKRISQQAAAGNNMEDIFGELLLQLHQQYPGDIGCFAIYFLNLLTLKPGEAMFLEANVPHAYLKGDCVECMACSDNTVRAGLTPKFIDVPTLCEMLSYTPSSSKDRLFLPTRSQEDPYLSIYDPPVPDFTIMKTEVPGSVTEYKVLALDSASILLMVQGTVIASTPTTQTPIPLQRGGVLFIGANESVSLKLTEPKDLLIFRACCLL
row,Compound,inhibition
1,Cc1ccc(NC(=O)c2cc3c(s2)CCC3)cc1S(=O)(=O)N1CCOCC1,8.8% (inactive)
2,O=C(NCCCN1CCCC1=O)C1CCCO1 (stereo not drawn),5.1% (inactive)
3,Cc1nc2cc(N)ccc2n1-c1ccccc1,21.5% (inactive)
4,COc1ccc(C(=O)Nc2cccc(C(C)=O)c2)c(OC)c1OC,8.1% (inactive)
5,CCN(CC)c1ccc(C=Nc2ccccc2C)c(O)c1,66.6% (active)
6,CCN(CC)c1ccc(C=Nc2cc(C)ccc2C)c(O)c1,58.3% (active)
7,COc1ccc(NC(=S)Nc2cccc(Cl)c2Cl)cc1OC,40.9% (inactive)
8,O=C1CN(CC(=O)N2CCOCC2)c2ccccc2O1,51.9% (active)
9,Cc1nc(-c2ccc(C(=O)Nc3ccccc3F)cc2)cs1,-3.7% (inactive)
10,CCOC(=O)CSc1nc(C)c2cc(C)c(C)cc2n1,1.6% (inactive)
11,C=CCOn1c(=O)c(-c2ccccc2)[n+]([O-])c2ccccc21,12% (inactive)
12,CNc1nc(-c2c[nH]c3ccccc23)cs1,-53.9% (inactive)
13,Cc1[nH]n(-c2ccccc2)c(=O)c1C(c1ccccc1C(=O)O)c1c(C)[nH]n(-c2ccccc2)c1=O,-21.9% (inactive)
14,O=C(CCN1C(=O)/C(=C/C=C/c2ccccc2)SC1=S)Nc1cccnc1,1.5% (inactive)
15,O=C1C2C3C=CC(C3)C2C(=O)N1Cc1ccccc1 (stereo not drawn),10% (inactive)
16,FC(F)(F)C1=CC(c2ccccc2)=NCCN1,0.2% (inactive)
17,CC(/C=C/c1ccccc1)=N\Nc1ccccc1[N+](=O)[O-],0.8% (inactive)
18,O=[N+]([O-])c1ccc2c(c1Nc1ccccc1)=NC1(CCCCC1)N=2,58.9% (active)
19,Cc1ccc2[nH]c(=O)c(CN(Cc3ccccc3Cl)C(=O)N3CCOCC3)cc2c1,8.8% (inactive)
20,COc1cccc(NC(=O)C2CCCCC2)c1,5.6% (inactive)
21,COC(=O)c1nc2ccc(N3CCOCC3)cc2c(C)c1C(=O)OC,64.4% (active)

row,Compound,inhibition
1,CC(=O)N(C)C1=C(O)c2ccccc2C(=O)C1=O,19.6% (inactive)
2,Cc1ccc(CSC2=NCCN2C(=O)C2CC2)cc1,-1.1% (inactive)
3,CCN(CC(=O)Nc1ccc2c(c1)OCCO2)CC(=O)Nc1ccc2c(c1)OCO2,5.7% (inactive)
4,CCOC(=O)C1CCN(C(=S)Nc2cccc(C)c2C)CC1,52.8% (active)
5,Cc1ccc(OCC(=O)N/N=C\c2cn(C)c3ccccc23)c([N+](=O)[O-])c1,14% (inactive)
6,Cc1ccc(N(CC(=O)Nc2ccc(F)c(Cl)c2)S(=O)(=O)c2c(C)noc2C)cc1,11.9% (inactive)
7,CCOC(=O)c1cnc(SC2CCc3ccccc3C2=O)nc1N (stereo not drawn),53% (active)
8,CN(C)c1ccc(C(=S)N2CCN(C(=S)Nc3cccc4ccccc34)CC2)cc1,51.7% (active)
9,Cn1ncc(N=Cc2ccccc2)c1C(=O)Nc1cccc(Cl)c1,14.7% (inactive)
10,O/N=C/c1cn(-c2ccccc2)nn1,6.9% (inactive)
11,COc1ccc(C2C(C(=O)c3ccc(C)o3)=C(O)C(=O)N2c2cc(C)on2)cc1OC (stereo not drawn),-22.3% (inactive)
12,COc1ccc(Cc2n[nH]c(=S)n2C)cc1Br,0.8% (inactive)
13,COC(=O)COc1c(Cl)cc(Cl)c2ccc(C)nc12,10.1% (inactive)
14,CCOC(=O)c1ccc(NC(=O)C(C)N2C(=O)c3ccccc3C2=O)cc1 (stereo not drawn),5% (inactive)
15,CCCC(=O)Nc1nc2ccc(OC)cc2s1,7.2% (inactive)
16,CCSc1nc(C(F)(F)F)cc(=O)n1-c1ccccc1,-9.6% (inactive)
17,N/C(=N\OS(=O)(=O)c1ccccc1)c1ccccn1,-4.5% (inactive)
18,COc1ccc2c(c1)CCC1C2=NN(/C(C)=C\C(C)=O)C1c1ccc(F)cc1 (stereo not drawn),54.4% (active)
19,CCCCOc1ccc(CN2CCCCC2)cc1,14.9% (inactive)
20,Cc1cc(C)n(/N=C\c2c(O)ccc3ccccc23)c(=O)c1C(N)=O,22.5% (inactive)
21,CCOC(=O)Cn1cc(/C=C/[N+](=O)[O-])c2ccccc21,8.7% (inactive)

row,Compound,inhibition
1,CC1(C)Oc2cc(N)c([N+](=O)[O-])cc2O1,28.1% (inactive)
2,CCCc1n(CC)c2ccccc2[n+]1CC(O)COC1CCCCC1 (stereo not drawn),-2.9% (inactive)
3,COC(=O)C1=C(C)N(C)C(=O)NC1c1ccc(O)c(Cl)c1 (stereo not drawn),3.8% (inactive)
4,COc1cc(C(=O)O/N=C2\C=CC(=O)C=C2C)cc(OC)c1OC,64.7% (active)
5,O=C(N/N=C/c1cccc([N+](=O)[O-])c1)c1ccc(COc2ccccc2-c2ccccc2)cc1,0.3% (inactive)
6,C/C(=C\C(=S)Nc1ccccc1)Nc1cccc2ccccc12,60.8% (active)
7,Cc1cc(C)n(CCCO)c(=O)c1C#N,-3.9% (inactive)
8,O=C(/C=C/c1cccs1)NC1CC1,-8.9% (inactive)
9,O=[N+]([O-])c1cc(Cc2ccccc2)cc(C=Nc2ccc(N3CCOCC3)cc2)c1O,38.7% (inactive)
10,c1ccc(CCNc2ncnc3ccccc23)cc1,6.3% (inactive)
11,CCc1ccc(NC(=O)CC2C(=O)Nc3c2c(=O)n(C)c(=O)n3C)cc1 (stereo not drawn),2.9% (inactive)
12,CCOc1c(Cl)cc(CNc2ccc(S(N)(=O)=O)cc2)cc1OC,-2% (inactive)
13,COc1ccc(Oc2coc3cc(OC(=O)/C=C/c4ccc(F)cc4)ccc3c2=O)cc1,-6.3% (inactive)
14,NS(=O)(=O)c1ccc(CCNC(=O)NC2(C(F)(F)F)Oc3ccccc3O2)cc1,-9.2% (inactive)
15,CC(=O)NNc1cc(N2CCOCC2)nc(N2CCOCC2)n1,11.3% (inactive)
16,O=C(c1ccccc1F)c1cc2c(cc1[N+](=O)[O-])OCCO2,51.7% (active)
17,O=C(CCN1CCN(c2ccccc2F)CC1)Nc1ccccc1F,-3.7% (inactive)
18,O=C(Nc1ccc(F)cc1)Nc1cc(OCC(F)(F)F)cc(OCC(F)(F)F)c1,8.1% (inactive)
19,NC(=O)c1cccc(S(=O)(=O)N2CC(c3ccccc3)CC2=O)c1 (stereo not drawn),5.1% (inactive)
20,Cc1ccc2cccc(O)c2[n+]1[O-],53.5% (active)
21,CC(/C=N\Nc1nnc2c(n1)[nH]c1c(C)cccc12)=C\c1ccco1,7% (inactive)
